Where “and” joins values, the source holds several entries; their conditions need not be identical. Equal values may be shown once. Inconclusive results are not listed. Entries that show only a call come without a potency. Where a structure was tested more than once in an assay, its records may differ in their call. Calls of active or inactive are those of the source. The call rests on the fitted dose curve; in most records, active means well fitted curve in the direction sought with a large enough effect; inconclusive means small, poorly fitted or top-dose-only effect, or another doubt; inactive means no such curve, though single readings can be large; an effect the other way counts as inactive or inconclusive.
What was measured:
[1] = biological target: Glutathione peroxidase 1 (Homo sapiens) (UniProt P07203); experiment: Primary qHTS Assay for Inhibitors of Recombinant Selenoprotein Glutathione Peroxidase 1 (GPX1) (AID 1845191); further: nearly all actives have a fitted effect of over 65% in size; further: potency means the concentration at half of the fitted maximal effect
In short: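 GR-coupled assay: compounds preincubated 30 min at room temperature with GPX1, then reaction started with CHP; final 10 nM GPX1, 1 mM GSH, 0.5 mM CHP, 0.5 mM NADPH, 100 nM GR, 0.01% BSA, pH 7.5 Tris buffer. NADPH fluorescence (340/450 nm) read at 0 and 15 min.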

[2] = biological target: Phospholipid hydroperoxide glutathione peroxidase GPX4 (Homo sapiens) (UniProt P36969); experiment: Primary qHTS Assay for Inhibitors of Recombinant Selenoprotein Glutathione Peroxidase 4 (GPX4) (AID 1845192); further: nearly all actives have a fitted effect of over 65% in size; further: potency means the concentration at half of the fitted maximal effect
In short: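 GR-coupled assay: recombinant GPX4 preincubated 30 min with compound at room temperature; final 200 nM GPX4, 1 mM GSH, 0.5 mM cumene hydroperoxide, 0.5 mM NADPH, 100 nM GR, 0.01% BSA, pH 7.5 Tris. NADPH fluorescence (340/450 nm) read at 0 and 15 min.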

[3] = Quantitative High-Throughput drug screen in 47 multiple myeloma cell lines against the NCATS MIPE library collection: Karpas620_DSMZ cell viability assay (AID 1918959); further: nearly all actives have a fitted effect of over 30% in size; further: potency means the concentration at half of the fitted maximal effect
In short: (§1)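 Myeloma cell lines, 500 cells per well, exposed to MIPE 4.0 library compounds for 48 h at 37C, 5% CO2. Viability from ATP by CellTiter-Glo luminescence; normalised to DMSO (100%) and media-only (0%) wells.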

[4] = biological target: Luciferin 4-monooxygenase (Photinus pyralis) (UniProt P08659); experiment: Primary firefly luciferase (FLuc) qHTS assay for identification of artifact compounds. (AID 1845220); further: nearly all actives have a fitted effect of over 60% in size; further: potency means the concentration at half of the fitted maximal effect
In short: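 Enzymatic FLuc inhibition assay: compounds pre-exposed to luciferin/ATP (10 uM each) for 15 min, then purified P. pyralis enzyme at 10 nM added. Read-out: luminescence at 5 min.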

[5] = Primary fluorescence-based thiol-reactive (MSTI) qHTS assay for identification of artifact compounds. (AID 1845221);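 further: series mostly up to about 54 µM; thiol-reactive compounds lower the probe fluorescence signal; nearly all actives have a fitted effect of over 65% in size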
In short: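 One-hour, room-temperature, dark incubation of compound with 4 uM MSTI in PBS (pH 7.4, 2% DMSO) precedes a fluorescence read at 525 nm excitation, 598 nm emission; Hill-equation fitting yields concentration-response values.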

[6] = test system: Nanoluciferase (engineered Oplophorus gracilirostris luciferase); experiment: Primary Nanoluciferase (NLuc) qHTS assay for identification of artifact compounds. (AID 1845222);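 further: NLuc secreted into diluted conditioned medium of S16 cells; series mostly up to about 54 µM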
In short: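 S16 cell supernatant NLuc, 1:55; cpds qHTS; 15 min RT dark; Nano-Glo substrate 1:100, 5 min; luminescence; Hill fit of % inhibition.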

[7] = Primary redox qHTS assay for identification of artifact compounds. (AID 1845223)
In short: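 Amplex Red (25 uM) and HRP (250 mU/mL) in HBSS, with compounds for 15 min, then 250 uM DTT for 30 min, room temperature, dark. Fluorescence 525/598 nm read; normalized to DMSO and 10 uM DA3003; Hill fit.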

[8] = Quantitative High-Throughput drug screen in 47 multiple myeloma cell lines against the NCATS MIPE library collection: FR4_PLB cell viability assay (AID 1918924; further: nearly all actives have a fitted effect of over 35% in size; further: potency means the concentration at half of the fitted maximal effect)
In short: as §1

[9] = Quantitative High-Throughput drug screen in 47 multiple myeloma cell lines against the NCATS MIPE library collection: ARD_JJKsccE7 cell viability assay (AID 1918929; further: potency means the concentration at half of the fitted maximal effect)
In short: (§2)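 Primary qHTS used for cherry-picking: cells at 500/well, library compounds for 48 h (37C, 5% CO2), luminescent ATP assay.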

[10] = Quantitative High-Throughput drug screen in 47 multiple myeloma cell lines against the NCATS MIPE library collection: EJM_DSMZ cell viability assay (AID 1918926; further: nearly all actives have a fitted effect of over 30% in size; further: potency means the concentration at half of the fitted maximal effect)
In short: as §2

[11] = Quantitative High-Throughput drug screen in 47 multiple myeloma cell lines against the NCATS MIPE library collection: Delta47_JCRB cell viability assay (AID 1918925; further: nearly all actives have a fitted effect of over 45% in size; further: potency means the concentration at half of the fitted maximal effect)
In short: as §2

[12] = Quantitative High-Throughput drug screen in 47 multiple myeloma cell lines against the NCATS MIPE library collection: AMO1_DSMZ cell viability assay (AID 1918927; further: nearly all actives have a fitted effect of over 30% in size; further: potency means the concentration at half of the fitted maximal effect)
In short: as §2

[13] = Quantitative High-Throughput drug screen in 47 multiple myeloma cell lines against the NCATS MIPE library collection: ARP1_JJKsccF8 cell viability assay (AID 1918928; further: nearly all actives have a fitted effect of over 40% in size; further: potency means the concentration at half of the fitted maximal effect)
In short: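 Myeloma cells at 500 per well in 1536-well format treated with MIPE 4.0 library by pin transfer for 48 h at 37C, 5% CO2. Viability from ATP luminescence (CellTiter-Glo), normalized to DMSO (100%) and media-only (0%) wells.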

Glutathione peroxidase 1 (Homo sapiens), sequence (P07203 whole entry, looked up): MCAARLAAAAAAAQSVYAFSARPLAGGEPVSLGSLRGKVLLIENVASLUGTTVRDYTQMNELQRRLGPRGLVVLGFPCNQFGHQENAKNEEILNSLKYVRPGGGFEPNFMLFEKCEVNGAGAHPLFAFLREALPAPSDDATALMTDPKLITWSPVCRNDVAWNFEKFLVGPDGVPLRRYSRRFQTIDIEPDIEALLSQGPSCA
Phospholipid hydroperoxide glutathione peroxidase GPX4 (Homo sapiens), sequence (P36969 whole entry, looked up): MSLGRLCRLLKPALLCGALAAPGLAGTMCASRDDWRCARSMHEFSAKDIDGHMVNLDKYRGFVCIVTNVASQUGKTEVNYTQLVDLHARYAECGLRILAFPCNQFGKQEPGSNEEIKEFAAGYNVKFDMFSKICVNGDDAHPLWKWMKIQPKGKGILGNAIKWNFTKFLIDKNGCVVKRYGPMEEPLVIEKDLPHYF

Compound	Potency [1]	Potency [2]	Potency [3]	Potency [4]	Potency [5]	Potency [6]	outcome [7]	Potency [8]	Potency [9]	Potency [10]	Potency [11]	Potency [12]	Potency [13]
CCOC(=O)[C@@H](N)CCC(=O)N[C@@H](CSCc1ccccc1)C(=O)N[C@@H](C(=O)OCC)c1ccccc1	inactive	inactive	14.8 µM (active)	–	–	–	–	–	–	–	–	–	–
COc1ccc(CCC(=O)Nc2nc3ccc(Cl)cc3s2)cc1OC	–	inactive	inactive	inactive	inactive	inactive	inactive	inactive	inactive	–	–	–	–
Cn1c(=O)c(Oc2ccc(F)cc2F)cc2cnc(NC3CCOCC3)nc21	16.3 µM (active)	–	inactive	–	–	–	–	–	0.0074 µM (active)	inactive	–	–	–
O=C(c1ccc(C(=O)N2CCC(N3CCCC3)CC2)c(Nc2ccccc2)c1)N1CCC(N2CCCC2)CC1	–	inactive	inactive	inactive	–	inactive	–	inactive	inactive	14.8 µM (active)	inactive	inactive	5.26 µM (active)
CN1CCC(COc2cnc(-c3cccc(Cn4nc(-c5cccc(C#N)c5)ccc4=O)c3)nc2)CC1	–	inactive	inactive	inactive	inactive	inactive	inactive	26.4 µM (active)	inactive	–	0.209 µM (active)	–	20.9 µM (active)
Cc1cc(-c2ncc(CC(=O)Nc3ccc(-c4cnccn4)cn3)cc2C)ccn1	inactive	–	–	inactive	inactive	inactive	inactive	–	9.35 µM (active)	–	14.8 µM (active)	11.8 µM (active)	–
C[C@@]1(c2cc(-c3cncnc3)c(F)cc2F)CCSC(N)=N1	–	inactive	2.35 µM (active)	inactive	inactive	inactive	inactive	–	0.059 µM (active)	inactive	inactive	14.8 µM (active)	inactive
COc1ccc(-c2nc3ccc(C4=NNC(=O)CC4C)cc3[nH]2)cc1 (stereo unspecified)	inactive	–	inactive	10.7 µM (active)	inactive	inactive	inactive	inactive	inactive	inactive	–	inactive	inactive
C[C@]12CC[C@@H]3c4ccc(O)cc4CC[C@H]3[C@H]1[C@@H](O)[C@@H](O)[C@H]2O	inactive	inactive	inactive	–	–	–	–	–	–	–	–	–	–
O=c1[nH]nc(OCCCc2ccc(Cl)cc2)c(NCc2cccnc2)c1Br	–	inactive	10.5 µM (active)	–	inactive	inactive	inactive	16.6 µM (active)	–	18.7 µM (active)	4.18 µM (active)	7.43 µM (active)	18.7 µM (active)
C[C@H]1COC2=C1C(=O)C(=O)c1c2ccc2c1CCCC2(C)C	inactive	–	–	–	–	–	–	–	inactive	–	14.8 µM (active)	–	–
CC(C)CN(C[C@@H](O)[C@H](Cc1ccccc1)NC(=O)O[C@H]1CO[C@H]2OCC[C@H]21)S(=O)(=O)c1ccc(N)cc1	inactive	–	inactive	–	–	–	–	inactive	inactive	5.9 µM (active)	1.48 µM (active)	inactive	–
O=C(O)CCC=CCC[C@@H]1[C@H](N2CCCCC2)[C@@H](O)C[C@@H]1OCc1ccc(-c2ccccc2)cc1	inactive	–	inactive	–	–	–	–	inactive	–	inactive	inactive	–	inactive
CC(C)(C)c1nc(-c2cccc(NS(=O)(=O)c3c(F)cccc3F)c2F)c(-c2ccnc(N)n2)s1	–	inactive and 12.8 µM (active) and 11.2 µM (active)	20.9 µM (active)	inactive	inactive	inactive	–	–	18.7 µM (active)	20.9 µM (active)	3.32 µM (active)	3.72 µM (active)	–
CC1=C[C@@H]2[C@@H]([C@@H](O)C[C@@]3(C)[C@H]2C[C@@H](C)[C@]3(O)C(=O)CO)[C@@]2(C)Cc3cnn(-c4ccccc4)c3C=C12	inactive	–	–	inactive	inactive	inactive	–	–	0.0059 µM (active)	–	–	5.26 µM (active)	–
COc1cc([C@@H]2c3cc4c(cc3[C@@H](O[C@@H]3O[C@@H]5CO[C@@H](C)O[C@@H]5[C@H](O)[C@@H]3O)[C@H]3COC(=O)[C@H]23)OCO4)cc(OC)c1O	inactive	inactive	–	–	–	–	–	–	inactive	–	–	–	–
O=C(CCCN1CCN(c2ccc(F)cc2)CC1)NC1c2ccccc2CSc2ccccc21 (stereo unspecified)	inactive	–	6.62 µM (active)	–	inactive	inactive	inactive	–	3.32 µM (active)	–	5.26 µM (active)	6.62 µM (active)	3.72 µM (active)
